This is a sample that favours compounds with a hit; in the whole collection about 27% have one here.
sEH inhibitor: soluble epoxide hydrolase inhibitors, primary screen, biochemical, human sEH; Bifunctional epoxide hydrolase 2 (Homo sapiens), P34913; recombinant human sEH enzymatic activity assay; inhibition, % at 2 µM; actives 0.34% (n = 91,000); AID 707, 2007; in the data active = inhibition above about 80%
CYP2C9 inh: blockers of cytochrome P450 2C9 activity – biochemical, luminescence, ADME assay, primary screen; P11712; inhibition, % at 5 µM; CYP2C9 Supersomes, luciferin-H conversion; actives 20% (n = 96,000);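 active = blocking of liver enzyme CYP2C9 beyond about 50% at 5 µM, limit read from the data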
Target sequence (P11712 whole entry, looked up): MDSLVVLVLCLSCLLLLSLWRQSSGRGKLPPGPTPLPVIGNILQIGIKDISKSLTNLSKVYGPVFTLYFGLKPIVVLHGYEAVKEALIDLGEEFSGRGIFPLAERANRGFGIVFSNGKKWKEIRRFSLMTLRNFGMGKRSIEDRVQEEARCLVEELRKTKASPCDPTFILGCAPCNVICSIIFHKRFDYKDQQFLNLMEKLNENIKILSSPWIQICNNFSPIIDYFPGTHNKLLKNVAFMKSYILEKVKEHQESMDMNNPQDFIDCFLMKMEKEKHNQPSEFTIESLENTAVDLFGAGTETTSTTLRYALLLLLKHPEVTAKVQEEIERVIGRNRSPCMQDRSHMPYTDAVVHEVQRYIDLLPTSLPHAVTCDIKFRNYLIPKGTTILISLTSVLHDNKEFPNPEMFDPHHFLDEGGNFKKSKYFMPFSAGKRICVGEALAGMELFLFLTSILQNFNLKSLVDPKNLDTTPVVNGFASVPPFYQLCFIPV
CYP2C9 activ: human CYP2C9 activators, primary screen, biochemical, luminescence; recombinant CYP2C9, luciferin-H conversion; stronger effect = higher value; factor 1 = untreated enzyme, 0 = blocked; actives 1.4% (n = 96,000); activation factor at 5 µM; Cytochrome P450 2C9 (Homo sapiens), P11712;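 active = activation factor of 2 or more for CYP2C9 at a 5 µM dose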
sEH activator: soluble epoxide hydrolase activators, primary screen, biochemical, human sEH. purified human sEH enzymatic activity, activator screen. activation, % at 2 µM. actives 0.04% (n = 91,000). AID 717, 2007; in the data active = activation above about 37%
CYP2C19 activ: human CYP2C19 activators, primary screen, biochemical, luminescence. Cytochrome P450 2C19 (Homo sapiens), P33261. recombinant CYP2C19, luciferin-H EGE luminescence; stronger effect = higher value; 0 = fully inhibited enzyme, 1 = untreated enzyme. activation factor at 5 µM. 96,000 tested, under 10 active;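 active = activation factor of at least 2 at 5 µM in the primary screen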
CYP2C19 inhib: blockers of cytochrome P450 2C19 activity – biochemical, luminescence, ADME assay, primary screen; inhibition, % at 5 µM; CYP2C19 Supersomes, luciferin-H EGE luminescence, 30 min; P33261; AID 778, 2007; actives 21% (n = 96,000);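 active = CYP2C19 inhibition above a set limit at 5 µM in the primary screen, cut at about 50% in these data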
Hits are given with their value; n = inactive; x = no result shown.

SMILES | sEH inhibitor | CYP2C9 inh | CYP2C9 activ | sEH activator | CYP2C19 activ | CYP2C19 inhib
COc1cc(C)nc(N2CCCC(C(=O)Nc3cccc(Cl)c3Cl)C2)n1 (stereo unspecified) | n | n | n | n | n | n
COC(=O)NCC12CC3CC(C1)CC(CNC(=O)OC)(C3)C2 | x | n | n | x | n | n
O=C(COc1ccc(Cl)cc1)NCc1nnc(SCC(=O)N2CCCc3ccccc32)o1 | n | n | n | n | n | n
Cc1nn(-c2ccccc2)c(C)c1/C=N/NC(=O)c1cc(-c2ccc(Br)s2)[nH]n1 | n | 84 | n | n | n | 77
O=c1[nH]c2cc3c(cc2cc1CN(CCc1ccccc1)Cc1nnnn1C1CCCC1)OCCO3 | n | n | n | n | n | n
Cc1cccc(N(CC(=O)Nc2ccccc2F)S(C)(=O)=O)c1 | n | 69 | n | n | n | 92
Cn1nnnc1SCc1nc2ccccc2[nH]1 | n | n | n | n | n | n
CCn1c(SCC(=O)Nc2ccc(S(=O)(=O)Nc3ccccn3)cc2)nnc1-c1ccncc1 | n | 95.4 | n | n | n | 60.2
COc1ccc(-c2nc(-c3ccccc3)c(-c3cccs3)[nH]2)cc1OC | n | n | n | n | n | n
O=C(CN(C(=O)CSc1nc2ccccc2o1)c1ccccc1)NC1CCCCC1 | n | n | n | n | n | 77
O=C(NC(Cc1c[nH]c2ccccc12)C(=O)O)c1ccco1 (stereo unspecified) | n | n | n | n | n | n
Cc1cc(Cl)c(OCCCn2cncn2)c(Br)c1 | n | n | n | n | n | 94
O=C(O)c1ccc(-c2ccc(O)c(F)c2)cc1 | n | n | n | n | n | n
COC(=O)c1ccc(C(=O)OC)c(NC(=O)CCc2ccc(C)o2)c1 | n | n | n | n | n | 50.8
CCCCn1nnnc1SCC(=O)NCc1ccccc1 | n | n | n | n | n | n
Cc1ccc(-n2nc3cc(C)c(N)cc3n2)cc1 | n | n | n | n | n | n
CCOc1nc(Nc2ccc(OC)c(Cl)c2)nc(N2CCN(c3ccc(OC)cc3)CC2)n1 | n | 67 | n | n | n | n
Cn1c(=O)oc2cc(S(=O)(=O)N3CCCC(C(=O)N4CC=C(c5ccccc5)CC4)C3)ccc21 (stereo unspecified) | n | n | n | n | n | 72.1
CCC(C)N1C(=O)/C(=C/c2c(NCCCOC(C)C)nc3c(C)cccn3c2=O)SC1=S (stereo unspecified) | n | 57 | n | n | n | n
O=C(c1ccc(Cl)c(Cl)c1)N(Cc1ccco1)c1ccc(O)cc1 | n | 98 | n | n | n | 99
O=S(=O)(c1ccc(Oc2ccc(S(=O)(=O)N3CCOCC3)cc2)cc1)N1CCOCC1 | x | n | n | x | n | n
c1ccc(-c2nnc(SCc3nnc(-c4cccs4)o3)o2)cc1 | n | n | n | n | n | n
O=c1c2ccsc2ncn1Cc1cccc(C(F)(F)F)c1 | n | 53 | n | n | n | n
CCc1nnc(NS(=O)(=O)c2ccc(N/C=C\C(=O)c3ccc(C)cc3)cc2)s1 | n | 88 | n | n | n | n
CC(NS(=O)(=O)c1ccccc1)C(=O)Nc1nccs1 (stereo unspecified) | n | x | x | n | x | x
SMILES | sEH inhibitor | CYP2C9 inh | CYP2C9 activ | sEH activator | CYP2C19 activ | CYP2C19 inhib
CCN(CC)S(=O)(=O)c1ccc(C)c(C)c1 | n | n | 3.4 | n | n | 82.2
COc1cc(NC(=O)C2CCCCC2)c(OC)cc1NC(=O)c1ccco1 | n | n | n | n | n | 62.1
COc1cc(C(O)P(=O)(OC2CCCCC2)c2ccc(N(C)C)cc2)cc(OC)c1OC (stereo unspecified) | n | n | n | n | n | 84
COc1ccc(CNC(=O)C2CCN(S(=O)(=O)c3cc(OC)ccc3OC)CC2)cc1 | n | n | n | n | n | 65
Cc1ccc(N(O)C(=O)OCCNC(=O)Nc2ccccc2)cc1 | n | 92 | n | n | n | 94
CCOC(=O)N1CCN(C(=O)C(c2ccccc2)c2ccccc2)CC1 | n | n | n | n | n | n
CCOc1cc(CNCCc2ccc(S(N)(=O)=O)cc2)cc(Cl)c1OCc1ccccc1 | n | n | n | n | n | n
CC(=O)c1cccc(-n2c(CCC(=O)O)ccc2-c2cccs2)c1 | n | n | n | n | n | n
Cc1ccccc1NC1=C(C(=O)c2ccccc2)N(C)S(=O)(=O)c2ccccc21 | n | 63 | n | n | n | 56
Cn1c(=O)c2cc(S(=O)(=O)Nc3ccc4c(c3)OCO4)ccc2n(C)c1=O | n | 85 | n | n | n | 84
COc1ccc(C2CC(c3cc(Br)ccc3F)n3nnnc3N2)cc1 (stereo unspecified) | x | 63.8 | n | x | n | n
CCOC(=O)c1oc2ccc(CNC(C)(C)C)c(Cl)c2c1C | n | x | x | n | x | x
CCC(C)(C)NC(=O)CN(Cc1ccc2c(c1)OCO2)C(=O)CCC(=O)Nc1ccccn1 | n | x | x | n | x | x
O=C(NCCN1CCCC1)c1ccc(CS(=O)(=O)c2c(Cl)cccc2Cl)o1 | n | n | n | n | n | n
Cc1ccc(C(=O)Nc2ncnc3sc4c(c23)CCCCC4)cc1 | n | n | n | n | n | n
N#CCCN(Cc1ccccc1)C(=S)NC(=O)c1ccccc1 | n | 93 | n | n | n | n
Cc1c(C(=O)O)[nH]c2c1C(=O)CC(c1ccccc1)C2 (stereo unspecified) | n | n | n | n | n | n
C=CCN(CC=C)S(=O)(=O)c1ccc(NC(=S)NC(=O)Cc2ccc(OC)cc2)cc1 | n | 72.3 | n | n | n | n
O=C1c2ccccc2C(=O)N1CC1c2ccccc2CCN1S(=O)(=O)c1cnc[nH]1 (stereo unspecified) | x | 97.2 | n | x | n | 78.4
CCOC(=O)c1[nH]c(CSc2nnc(-c3ccncc3)n2CCOC)c(C(=O)OCC)c1C | n | 94 | n | n | n | 65
CCOC(=O)CSc1nc(N)c(C#N)c(CC(C)C)c1C#N | n | n | n | n | n | n
O=C(Cc1cccs1)N1CCC(c2nc3c(nnn3Cc3ccccc3Cl)c(=O)[nH]2)CC1 | n | 100 | n | n | n | 79
COc1ccc(C2=NOC(C(=O)N3CCCCCC3)C2)cc1OC (stereo unspecified) | n | n | n | n | n | n
COc1ccc(-c2noc(CCN3C(=O)c4ccccc4C3=O)n2)cc1OC | n | n | n | n | n | n
O=C(COC(=O)C1CC(=O)N(c2ccccc2)C1)c1ccccc1 (stereo unspecified) | n | n | n | n | n | n
CCn1c(N2CCC(Cc3ccccc3)CC2)nc2c1c(=O)[nH]c(=O)n2C | x | 54 | n | x | n | 77
